Bioassay records deposited in PubChem BioAssay by National Center for Advancing Translational Sciences (NCATS).
SARS PLP yeast = blocks SARS-CoV papain-like protease in a yeast assay. S. cerevisiae expressing SARS-CoV PLpro, growth rescue. Potency, µM (titrated, usually from 32.9 µM), usual class: activators. actives 0.19% (n = 330,000). AID 485353; calls by dose curve; note: nearly all actives have a fitted effect of over 55% in size
CHX counter = counter-screen for Shiga toxin inhibitors: cycloheximide protein synthesis inhibition; cell reporter, cycloheximide protein synthesis inhibition counterscreen; max response, %; actives 12% (n = 300,000); AID 2314; in the data active = max response mostly above about 13%, no sharp cut-off; inactive = mostly below about 14%; note: read at 38.3 µM for the half of the compounds with a filed dose
Pf growth 48h = inhibits P. falciparum growth in the first generation, 48 h; actives 5.9% (n = 310,000); P. falciparum luciferase growth in erythrocytes, 48 h; Potency, µM (top dose mostly 28.7 µM), hits mostly inhibitors; AID 504832
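In quantitative HTS format, infected erythrocytes bearing luciferase-reporter parasites were treated for a single generation at 37 C. Luminescence after adding detection reagent served as the growth measure.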
AMA1-RON2 inh = AMA1-RON2 (P. falciparum) interaction inhibition. Potency, µM (titrated, usually from 58.2 µM), most hits filed as inhibitors. actives 0.2% (n = 360,000). AID 720542. AlphaScreen AMA1-biotinylated RON2 peptide binding; note: nearly all actives have a fitted effect of over 45% in size
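AMA1 (3D7) with his tag at 25 nM final met compounds first, then biotinylated RON2 peptide at 25 nM; detection used donor plus acceptor beads, 10 µg/mL apiece, read by AlphaScreen after 30 min at room temperature.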
Pf growth 96h = P. falciparum growth inhibition at 96 hours; P. falciparum luciferase reporter growth, 96 h; Potency, µM (series often up to 28.7 µM), hits mostly inhibitors; actives 6.9% (n = 320,000)
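Infected RBCs, 2% Hct / 0.05% parasitemia final; luciferase-reporter P. falciparum; cpd 96 h, 37 C, 5% CO2; luciferase detection reagent; luminescence.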
Shiga inhibitor = inhibitors of Shiga toxin in Vero cells | actives 9.2% (n = 290,000) | inhibition, % at 38.7 µM | Vero cells, Shiga toxin protein synthesis inhibition reporter; in the data active = inhibition mostly above about 28%, no sharp cut-off; inactive = mostly below about 43%
Hits are given with their value; i = inactive; ? = inconclusive; nt = no result shown; + = active, no number; [ ] = dose if it differs, or a comment. This is a sample that favours compounds with a hit; in the whole collection about 19% have one here. Unless noted, calls come from the whole dose curve; as a rule, active = well fitted curve in the direction sought with a large enough effect; inconclusive = small, poorly fitted or top-dose-only effect, or another doubt; inactive = no such curve, though single readings can be large; an effect the other way counts as inactive or inconclusive.

SMILES	SARS PLP yeast	CHX counter	Pf growth 48h	AMA1-RON2 inh	Pf growth 96h	Shiga inhibitor
NC(=O)CC1C(=O)N(c2ccccc2)C(=S)N1NC(=O)c1ccccc1 (stereo unspecified)	i	26.6	i	i	i	i
CC1CCN(C(=O)c2nc[nH]c2C(=O)N2CCC(C)CC2)CC1	i	nt	i	i	i	nt
Cc1nc2c(-c3ccc(Cl)cc3)cnn2c2c1CCC2	i	35	i	i	i	68
O=C(COC(=O)c1ccccc1-n1cnnn1)c1ccc(F)c(F)c1	i	nt	i	i	i	nt
CCN1/C(=C/C=C/C=C/C=C/c2sc3ccccc3[n+]2CC)Sc2ccccc21	i	i	?	?	i	i
Cc1ccc2oc(=O)c(/C=C(\O)c3sc(C)nc3C)nc2c1	i	i	?	i	10µM	i
CCn1cc(-c2cc(C(=O)O)c3ccccc3n2)cn1	i	i	i	i	i	i
CCC(C)(C)n1nnnc1C(c1cc2cccc(C)c2[nH]c1=O)N1CCCC1 (stereo unspecified)	i	i	?	i	i	i
S=C(Nc1ccc(Cl)c(Cl)c1)N1CCCC1	i	i	i	i	i	i
CC1Cc2ccccc2N1C(=O)c1nn(C)cc1Br (stereo unspecified)	i	9.3	i	i	i	i
Cc1cc(CNC(=O)C2CCC(=O)N(Cc3ccccc3F)C2)on1 (stereo unspecified)	i	i	i	i	?	i
O=C(C1CC(c2ccccc2O)=NO1)N1CCCCC1 (stereo unspecified)	i	48	i	i	nt	133
Cc1ccc(NC(=O)c2ccccc2O)cc1	i	34	i	i	i	+
CCCCCCn1c(N2CCN(c3ccccc3)CC2)nc2c1c(=O)n(C)c(=O)n2C	i	i	6.6µM	?	nt	i
CCOC(=O)C1=CCC(c2cccs2)N(S(=O)(=O)c2ccc(C)cc2)C1 (stereo unspecified)	nt	nt	nt	i	nt	nt
O=C(CN1CCSCC1)N/N=C/c1cccc(Cl)c1	i	14.6	i	i	i	i
Cn1c(=O)[nH]c(=O)c2c1nc(NCCCO)n2Cc1ccc(F)cc1	i	i	i	i	i	79
COc1ccc2c(c1)CC/C(=C\Nc1ccc3c(c1)OCO3)C2=O	i	77	i	i	nt	i
Cc1nn(Cc2c(Cl)cccc2Cl)c(Cl)c1/C=N/NC(=O)c1cccnc1	i	16	?	i	?	41
CC1CC(C)CN(CCCNC(=O)c2ccc3nc(N4CCCCC4)sc3c2)C1 (stereo unspecified)	i	16.8	i	i	i	15.4
COc1ccc(C(=O)N2CCC2(C)C(=O)O)cc1F (stereo unspecified)	nt	nt	nt	i	nt	nt
O=S(=O)(c1ccc(F)cc1)N1CCN(c2ccccn2)CC1	i	i	i	i	i	i
COc1ccc([N+](=O)[O-])cc1NC(=O)C1CCCCC1C(=O)O (stereo unspecified)	i	i	i	i	i	i
CC1CN(C(=O)CCc2cc(C(C)(C)C)c(O)c(C(C)(C)C)c2)CC(C)O1 (stereo unspecified)	i	i	?	i	7.38µM	i
CCOC(=O)c1ccc(-c2c(-c3ccccc3OC)sc3ccc(OC)cc23)cc1F	i	nt	nt	i	nt	nt
SMILES	SARS PLP yeast	CHX counter	Pf growth 48h	AMA1-RON2 inh	Pf growth 96h	Shiga inhibitor
Cc1ccsc1CN(C)Cc1nc(C2CC2)no1	i	i	i	i	i	i
O=C(CCc1nnc2ccc(NCc3ccco3)nn12)N1CCN(c2ccccc2F)CC1	i	i	i	i	9.28µM	i
CCc1c(C)nc(SCc2ccccn2)[nH]c1=O	i	i	i	i	i	i
C[C@@H]1COc2cccc(N3CCN(Cc4ccccc4F)CC3)c2S(=O)(=O)N1	nt	nt	nt	i	nt	nt
Clc1ccccc1OCc1nc(-c2ccc(Br)o2)no1	i	53.7	nt	i	i	70.3
O=C(Nc1ccc(F)cc1)c1cc(-c2ccncc2)nc2c(Cl)cccc12	i	i	2.1µM	i	i	i
NNC(=S)NC1CCCCC1	i	13	i[5.75 µM]	i	?	43
Cc1ccc(C(O)(COC(=O)C(C)C)COC(=O)C(C)C)c(O)c1	i	i	?	i	i	i
Cc1cccc(C)c1NC(=S)N(c1ccccc1)C(C)C	i	i	i	i	i	i
CN(C)c1ccc(/C=N/N=C(N)N)cc1[N+](=O)[O-]	i	i	2.1µM	i	i	i
CN(C)c1ccc(C=c2c3cc(O)ccc3n3c2cc(-c2ccccc2)[n+]3C)cc1	nt	nt	nt	14µM	nt	nt
CCC(=O)N1CCN(c2nc3ccccc3s2)CC1	i	22.6	nt	i	i	i
O=[N+]([O-])c1cc([N+](=O)[O-])c(Oc2ccc(Cl)c3cccnc23)cc1NN1CCCCC1	i	i	?	i	1.5µM	i
O=C(Nc1ccc(S(=O)(=O)N2CCCCC2c2cccnc2)cc1)c1ccccc1F (stereo unspecified)	i	i	?	i	?	i
COCCNC(=S)N/N=C(\C)c1cccc(OC)c1	i	i	i	i	?	i
C[C@H](CO)N1C[C@H](C)[C@@H](CN(C)S(=O)(=O)c2ccccc2)Oc2ccc(NC(=O)Nc3ccccc3)cc2C1=O	i	nt	nt	i	nt	nt
COc1ccc(NC(=O)C/C(C)=N/NC(=O)c2cnccn2)c(OC)c1	i	37	i	i	i	i
CC(=O)Nc1ccc(Nc2nc(C)c([N+](=O)[O-])c(Nc3ccc(NC(C)=O)cc3)n2)cc1	i	i	i	i[2.32 µM]	2.1µM	i
CCOC(=O)N1CCN(C(=O)c2ccc(Cn3c(=S)[nH]c4cc5c(cc4c3=O)OCO5)cc2)CC1	i	i	13µM	i	?	i
COCCCNc1ncnc2c1nc1n2CCCC1	i	i	i	i	i	i
COc1ccc(Oc2nc(-c3ccccn3)ncc2OC)cc1	i	i	i	i	?	i
CCOC(=O)c1ccc(NC(=S)N2CCSC2c2ccc(Cl)cc2)cc1 (stereo unspecified)	i	i	i	i	?	i
Cn1nccc1C(=O)Nc1ccc(Cl)cc1	i	27.6	i	i	i	67.6
COCCCN(C(=O)c1ccco1)c1nc(-c2ccc(OC)cc2)cs1	i	13	i	?	?	i
Cc1ccccc1CNc1nnnn1C	i	i	i	i	i	i
C/C(=N\NC(=S)Nc1cc(S(=O)(=O)N2CCOCC2)ccc1Cl)c1ccc(N2CCOCC2)cc1	i	i	1.65µM	i	1.85µM	i
Cc1ccc(C(C)(C)c2ccc(C)cc2)cc1	nt	nt	i	nt	i	nt
